Records with an inconclusive call do not appear. Activity calls are given as the source filed them. Unless noted, calls follow the shape of the dose curve; as a rule, active = well fitted curve in the direction sought with a large enough effect in the repeat runs; inconclusive = weak or mixed curves; inactive = no such curve, though single readings can be large; an effect the other way counts as inactive or inconclusive.
Tests used:
[1] = A CellTox Green Cytotoxicity Assay to monitor cytotoxicity in HepG2 cells - 16 hour (AID 1224876); also: nearly all actives have a fitted effect of over 45% in size
Outline: (§1)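 First, HepG2 cells (600/well) mixed with reagent were plated; second, after 5 h at 37 C they received compounds via pintool; third, fluorescence was measured at 0 h through 40 h at 8 h intervals.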

[2] = A CellTox Green Cytotoxicity Assay to monitor cytotoxicity in HepG2 cells - 24 hour (AID 1224878); also: nearly all actives have a fitted effect of over 45% in size
Outline: as §1

[3] = A CellTox Green Cytotoxicity Assay to monitor cytotoxicity in HepG2 cells - 40 hour (AID 1224879); also: nearly all actives have a fitted effect of over 40% in size
Outline: as §1

[4] = qHTS RealTime-Glo MT Cell Viability Assay in HEK293 cells - 0 hour (AID 1224880); also: top concentration of the series differs between compounds; nearly all actives have a fitted effect of over 45% in size
Outline: (§2)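 600 HEK293 cells per well, dispensed already mixed with RealTime-Glo MT reagents. Compound dosing came 5 h later. The same wells were read for luminescence at 0, 8, 16, 24, 32 and 40 h of exposure at 37 C.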

[5] = A CellTox Green Cytotoxicity Assay to monitor cytotoxicity in HepG2 cells - 0 hour (AID 1224882); also: nearly all actives have a fitted effect of over 35% in size
Outline: as §1

[6] = A CellTox Green Cytotoxicity Assay to monitor cytotoxicity in HepG2 cells - 32 hour (AID 1224883); also: nearly all actives have a fitted effect of over 50% in size
Outline: as §1

[7] = A CellTox Green Cytotoxicity Assay to monitor cytotoxicity in HEK293 cells - 8 hour (AID 1224884); also: nearly all actives have a fitted effect of over 35% in size
Outline: (§3)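 Dead-cell fluorescence measured kinetically: asymmetric cyanine dye, HEK293, 600 cells/well, 5 h settle, 23 nL cpd/DMSO, 37 C, reads 0–40 h every 8 h.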

[8] = qHTS RealTime-Glo MT Cell Viability Assay in HepG2 cells - 16 hour (AID 1224885); also: nearly all actives have a fitted effect of over 50% in size
Outline: (§4)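 Luminescence read-out: viable HepG2 cells reduce a prosubstrate to a NanoLuc substrate, giving a signal proportional to live cell number. Reads taken at 0, 8, 16, 24, 32 and 40 h of compound exposure at 37 C.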

[9] = qHTS RealTime-Glo MT Cell Viability Assay in HEK293 cells - 24 hour (AID 1224886); also: top concentration of the series differs between compounds; nearly all actives have a fitted effect of over 50% in size
Outline: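 Nonlytic real-time viability readout: viable cells convert prosubstrate to NanoLuc substrate, giving luminescence proportional to live cell number. HEK293, 600 cells/well, compound added after 5 h, continuous culture at 37 C.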

[10] = A CellTox Green Cytotoxicity Assay to monitor cytotoxicity in HEK293 cells - 16 hour (AID 1224888); also: nearly all actives have a fitted effect of over 35% in size
Outline: as §3

[11] = qHTS RealTime-Glo MT Cell Viability Assay in HepG2 cells - 0 hour (AID 1224889); also: nearly all actives have a fitted effect of over 50% in size
Outline: as §4

[12] = A CellTox Green Cytotoxicity Assay to monitor cytotoxicity in HepG2 cells - 8 hour (AID 1224890); also: nearly all actives have a fitted effect of over 45% in size
Outline: as §1

[13] = qHTS assay to identify small molecule antagonists of the estrogen receptor alpha (ER-alpha) signaling pathway using the BG1 cell line in the presence of 0.1 nM 17-beta-estradiol - cell viability counter screen (AID 1259241); also: nearly all actives have a fitted effect of over 40% in size
Outline: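 Cells were plated and left 24 hr, compounds in DMSO were pinned in, 17beta-estradiol was added to 0.1 nM final, and after 22 hr CellTiter-Fluor reagent was added for 30 min before fluorescence was read.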

[14] = qHTS assay to identify small molecule antagonists of the androgen receptor (AR) signaling pathway using the MDA cell line in the presence of 0.5 nM R1881 - cell viability counter screen (AID 1259242); also: nearly all actives have a fitted effect of over 45% in size
Outline: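 qHTS format. MDA-kb2 (MMTV-luc, AR/GR responsive) + cpd + 0.5 nM R1881 final, 16 hr 37C/0% CO2 → CellTiter-Fluor 30 min → fluorescence intensity.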

[15] = target: Estrogen receptor (Homo sapiens) (UniProt P03372); test: qHTS assay to identify small molecule antagonists of the estrogen receptor alpha (ER-alpha) signaling pathway using the BG1 cell line in the presence of 0.1 nM 17-beta-estradiol (AID 1259244); also: nearly all actives have a fitted effect of over 50% in size
Sequence of Estrogen receptor (Homo sapiens) (P03372 whole entry, looked up): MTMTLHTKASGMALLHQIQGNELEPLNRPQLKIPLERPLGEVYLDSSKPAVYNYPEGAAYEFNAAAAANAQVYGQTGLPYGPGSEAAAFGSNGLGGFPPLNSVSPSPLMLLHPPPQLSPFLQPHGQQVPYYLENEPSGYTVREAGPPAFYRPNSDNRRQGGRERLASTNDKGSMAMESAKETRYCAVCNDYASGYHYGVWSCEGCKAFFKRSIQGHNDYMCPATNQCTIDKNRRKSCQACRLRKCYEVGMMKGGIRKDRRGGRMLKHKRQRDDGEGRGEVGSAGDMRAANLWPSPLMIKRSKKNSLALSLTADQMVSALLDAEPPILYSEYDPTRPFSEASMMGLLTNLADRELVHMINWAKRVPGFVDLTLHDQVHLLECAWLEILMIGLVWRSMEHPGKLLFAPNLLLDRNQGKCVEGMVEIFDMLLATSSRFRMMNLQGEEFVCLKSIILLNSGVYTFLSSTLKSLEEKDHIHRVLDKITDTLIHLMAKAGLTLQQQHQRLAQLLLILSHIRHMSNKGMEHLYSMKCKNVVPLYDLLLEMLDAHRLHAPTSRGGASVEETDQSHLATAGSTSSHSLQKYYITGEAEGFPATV
Outline: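 Reporter is a stably transfected luciferase under four estrogen responsive elements in VM7Luc4E2 cells expressing native full-length ER-alpha; inhibition of 0.1 nM (final) 17beta-estradiol-driven signal over 22 h is read by luminescence.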

[16] = qHTS assay to identify small molecule phospholipidosis (PLD) inducers (AID 1259344; active = well fitted curve in the direction sought with a large enough effect; an effect the other way counts as inactive or inconclusive)
Outline: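 After 4 h attachment on collagen I, HepG2 cells were dosed with compound alongside LipidTOX Red, kept 24 h at 37 C, fixed, and imaged for lamellar phospholipid pits.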

[17] = A CellTox Green Cytotoxicity Assay to monitor cytotoxicity in HEK293 cells - 32 hour (AID 1224881); also: nearly all actives have a fitted effect of over 40% in size
Outline: as §3

[18] = qHTS RealTime-Glo MT Cell Viability Assay in HEK293 cells - 8 hour (AID 1224887)
Outline: as §2

[19] = target: Androgen receptor (Homo sapiens) (UniProt P10275); test: qHTS assay to identify small molecule antagonists of the androgen receptor (AR) signaling pathway using the MDA cell line in the presence of 0.5 nM R1881 (AID 1259243); also: nearly all actives have a fitted effect of over 50% in size
Sequence of Androgen receptor (Homo sapiens) (P10275 whole entry, looked up): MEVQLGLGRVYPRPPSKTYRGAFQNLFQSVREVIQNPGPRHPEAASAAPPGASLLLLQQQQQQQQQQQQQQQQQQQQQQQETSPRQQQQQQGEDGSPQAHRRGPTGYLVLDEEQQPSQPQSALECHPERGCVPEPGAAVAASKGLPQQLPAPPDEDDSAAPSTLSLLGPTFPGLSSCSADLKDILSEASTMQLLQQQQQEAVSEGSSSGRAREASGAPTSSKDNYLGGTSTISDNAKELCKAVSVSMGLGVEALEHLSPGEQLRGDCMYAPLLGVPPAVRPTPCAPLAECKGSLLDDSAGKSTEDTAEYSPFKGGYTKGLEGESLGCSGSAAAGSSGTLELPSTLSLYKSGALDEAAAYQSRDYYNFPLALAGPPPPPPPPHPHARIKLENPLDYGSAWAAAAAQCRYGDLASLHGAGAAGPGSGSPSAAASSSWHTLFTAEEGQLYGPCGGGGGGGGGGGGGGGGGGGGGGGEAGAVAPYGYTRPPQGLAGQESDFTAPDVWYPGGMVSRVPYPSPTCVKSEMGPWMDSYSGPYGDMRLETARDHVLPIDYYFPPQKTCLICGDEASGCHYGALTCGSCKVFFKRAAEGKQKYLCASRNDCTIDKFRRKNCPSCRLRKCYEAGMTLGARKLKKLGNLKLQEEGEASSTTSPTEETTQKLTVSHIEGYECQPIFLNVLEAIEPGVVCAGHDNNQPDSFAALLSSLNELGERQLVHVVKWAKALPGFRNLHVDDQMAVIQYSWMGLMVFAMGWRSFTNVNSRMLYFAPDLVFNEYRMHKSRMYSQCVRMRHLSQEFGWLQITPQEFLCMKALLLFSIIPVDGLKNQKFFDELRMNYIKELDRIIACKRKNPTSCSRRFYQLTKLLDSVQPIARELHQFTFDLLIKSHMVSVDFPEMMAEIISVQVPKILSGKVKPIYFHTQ
Outline: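 Antagonist mode quantitative HTS in MDA-kb2 MMTV-luciferase cells, agonist R1881 at 0.5 nM final, 16 hr exposure at 37C and 0% CO2, luminescent detection.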

[20] = qHTS RealTime-Glo MT Cell Viability Assay in HepG2 cells - 32 hour (AID 1224877); also: nearly all actives have a fitted effect of over 55% in size
Outline: as §4
% is scaled to controls: 0 for no effect and ±100 for the full control effect.

CCC[C@@H]1C[C@@H](C(=O)N[C@@H]([C@H]2O[C@H](SC)[C@H](O)[C@@H](O)[C@H]2O)[C@@H](C)O)N(C)C1
inactive: Potency [1] | Potency [2] | Potency [3] | Potency [4] | Potency [5] | Potency [6] | Potency [7] | outcome [8] | Potency [9] | Potency [10] | Potency [11] | Potency [12] | outcome [13] | outcome [14] | outcome [15] | outcome [16]

CC1c2ccccc2CN1NC(=O)c1ccc(Cl)c(S(N)(=O)=O)c1 (stereo not drawn)
inactive: Potency [1] | Potency [2] | Potency [3] | Potency [4] | Potency [17] | Potency [7] | outcome [8] | Potency [9] | Potency [18] | Potency [10] | Potency [11] | Potency [12] | outcome [13] | outcome [14] | outcome [15] | PLD induction [16] -1.83% [at 1.53 µM]

CCCCCCC1(C)CCC(=O)O1 (stereo not drawn)
inactive: Potency [1] | Potency [2] | Potency [3] | Potency [4] | Potency [6] | Potency [7] | outcome [8] | Potency [18] | Potency [10] | Potency [11] | Potency [12] | outcome [13] | outcome [14] | outcome [15]

COC(=O)CCCCC(=O)O
inactive: Potency [1] | Potency [2] | Potency [4] | Potency [17] | Potency [7] | outcome [8] | Potency [9] | Potency [18] | Potency [10] | Potency [11] | Potency [12] | outcome [13] | outcome [14] | outcome [15]

C[C@@H](O)C(=O)O
inactive: Potency [1] | Potency [2] | Potency [4] | Potency [17] | Potency [5] | Potency [6] | Potency [7] | outcome [8] | Potency [9] | Potency [18] | Potency [10] | Potency [11] | Potency [12] | outcome [13] | outcome [14] | outcome [15]

CN(C)CCOC(=O)C(c1ccccc1)C1(O)CCCC1 (stereo not drawn)
inactive: Potency [1] | Potency [2] | Potency [4] | Potency [17] | Potency [5] | Potency [6] | Potency [7] | outcome [8] | Potency [9] | Potency [18] | Potency [10] | Potency [11] | Potency [12] | outcome [13] | outcome [14] | outcome [15] | outcome [16]

CCN1CCCC1CN (stereo not drawn)
inactive: Potency [1] | Potency [2] | Potency [3] | Potency [4] | Potency [17] | Potency [5] | Potency [6] | outcome [8] | Potency [9] | Potency [18] | Potency [10] | Potency [11] | Potency [12] | outcome [13] | outcome [14] | outcome [15]

Cc1cccc(Cl)c1
inactive: Potency [1] | Potency [2] | Potency [4] | Potency [17] | Potency [6] | Potency [7] | outcome [8] | Potency [10] | Potency [11] | Potency [12] | outcome [13] | outcome [14]

[O-][n+]1cccc(/C(Cl)=N/OC[C@@H](O)CN2CCCCC2)c1
inactive: Potency [1] | Potency [2] | Potency [3] | Potency [4] | Potency [6] | outcome [8] | Potency [10] | Potency [11] | Potency [12] | outcome [13] | outcome [14] | Potency [19] | outcome [15]

C=C(C)c1cccc(C(C)(C)N=C=O)c1
inactive: Potency [1] | Potency [2] | Potency [3] | Potency [4] | Potency [17] | Potency [6] | Potency [7] | outcome [8] | Potency [9] | Potency [18] | Potency [10] | Potency [11] | Potency [12] | outcome [13] | outcome [14] | outcome [15]

C#CCN[C@@H]1CCc2ccccc21
inactive: Potency [1] | Potency [2] | Potency [3] | Potency [4] | Potency [17] | Potency [5] | Potency [6] | Potency [7] | outcome [8] | Potency [9] | Potency [10] | Potency [11] | Potency [12] | outcome [13] | outcome [14] | Potency [19] | outcome [15] | outcome [16]

CCCCCCCCCCCCCCCCCC#N
inactive: outcome [20] | Potency [2] | Potency [3] | Potency [4] | Potency [17] | Potency [5] | Potency [6] | Potency [7] | outcome [8] | Potency [9] | Potency [18] | Potency [10] | Potency [11] | Potency [12] | outcome [13] | outcome [14] | outcome [15]

O=C(Cn1ccnc1[N+](=O)[O-])NCc1ccccc1
inactive: Potency [1] | Potency [2] | Potency [3] | Potency [4] | Potency [17] | Potency [5] | Potency [7] | outcome [8] | Potency [9] | Potency [18] | Potency [10] | Potency [11] | Potency [12] | outcome [13] | outcome [14] | outcome [15] | outcome [16]

O=C(Cl)c1ccccc1[N+](=O)[O-]
inactive: Potency [1] | Potency [2] | Potency [3] | Potency [4] | Potency [17] | Potency [6] | Potency [7] | outcome [8] | Potency [10] | Potency [11] | Potency [12] | outcome [13] | outcome [14] | Potency [19]

CC(=O)C(C)O (stereo not drawn)
inactive: Potency [1] | Potency [2] | Potency [3] | Potency [4] | Potency [5] | Potency [6] | Potency [7] | outcome [8] | Potency [9] | Potency [18] | Potency [10] | Potency [12] | outcome [13] | outcome [14]

O=[N+]([O-])c1c(Cl)cc(Cl)cc1Cl
inactive: Potency [1] | Potency [2] | Potency [4] | Potency [5] | Potency [6] | Potency [7] | outcome [8] | Potency [9] | Potency [18] | Potency [11] | Potency [12] | outcome [13] | outcome [14]

— PubChem BioAssay (Tox21)
